A1 inh – inducers of caspase activity in MEF A1-2A-BIM cells, primary screen, A1 inhibitor project, cell-based, CaspaseGlo luminescence; caspase-Glo luminescence, 3 h; percent of clofoctol signal, DMSO as zero; caspase activation, % (no concentration beside the values); 0.51% of 21,000 active;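 active = most replicate scores above 10, or exactly half above 10 with mean activity above 10; inconclusive = mean activity below 10 while half the replicates exceed 10; inactive = most replicate scores below 10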;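 note: effector caspase 3 and 7 activity cleaving a DEVD luciferin substrate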
BJeLR viability – BJeLR cell viability loss, primary screen, luminescence, CellTiterGlo ATP; BJeLR fibroblasts viability, 48 h; HRASV12, hTERT and SV40 LT/ST transformed; viability loss activity score, % (test concentration not listed); 0.64% of 30,000 active; AID 2275, 2010; in the data active = viability loss activity score above about 50%; inconclusive = no clear call, values can overlap the other calls; inactive = below about 35%;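 note: higher score means fewer live cells and less ATP luminescence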
* marks the source's active call; other numbers are inactive results; u = inconclusive; x = no result shown. Shown are actives, neighbours in structure and some others; about 0.89% of the full set was active somewhere.

SMILES | A1 inh | BJeLR viability
O=C1Nc2ccccc2/C1=C\c1c(Cl)[nH]c2ccccc12 | 2 | 27
CCCCCCN(CCCCCC)C(=O)Cc1c(-c2ccc(F)cc2)[nH]c2ccccc12 | -1 | 2
CC(C)N1C(=O)S/C(=C\c2ccccc2OCc2ccc(C(=O)O)cc2)C1=O | x | -2
O=C(Nc1cccc(Br)c1)c1cccc2c1C(=O)c1ccccc1-2 | 26* | 1
Cc1cc(C)cc(NC(=O)CN2C=NS(=O)(=O)c3ccccc32)c1 | 1 | 2
N#CCc1ccc(NC(=O)Nc2ccccc2)cc1 | x | -11
COc1cc(O)cc2c1C(=O)OC(C)C2 (stereo not given) | 0 | 5
O=C(/C=C/Oc1ccc(Cl)cc1)c1ccc(Br)cc1 | 11* | 8
Fc1ccc(NC(=S)NCCCN2CCCCCC2)cc1Cl | x | 2
CN(CC(=O)Nc1ccc(C(F)(F)F)cc1)S(=O)(=O)c1cccs1 | x | 4
CCCc1ccc(-c2c(C)sc(N)c2C#N)cc1 | 12* | 2
CCOC(=O)c1ccc(Nc2cc(C)nc(C)c2C(=O)OCC)cc1 | x | 1
CC1CCCCC1NC(=O)c1cnn2c(C(F)(F)F)cc(-c3ccccc3)nc12 (stereo not given) | 0 | 2
CCCc1c(C(=O)OCC)[nH]c2c1C(=O)CC(c1ccccc1)C2 (stereo not given) | x | 3
CC1CCC/C=C/C(=O)c2c(O)cc(O)cc2CC(=O)O1 (stereo not given) | 0 | 4
O=C(COC(=O)c1ccc(Br)cc1)c1ccc(Br)cc1 | -1 | 2
O=C(N1CCCCC1)C1(S(=O)(=O)c2ccc(Cl)cc2)CC1 | x | -2
C/C=C(/C)C(=O)O[C@H]1[C@H](OC(=O)/C=C/c2ccccc2)[C@@]23C(CC1(C)C)[C@]1(CCC4[C@@]5(C)CC[C@H](O[C@@H]6O[C@H](C(=O)O)[C@@H](O)[C@H](O[C@@H]7O[C@H](CO)[C@H](O)[C@H](O)[C@H]7O[C@@H]7O[C@@H](C)[C@H](O)[C@@H](O)[C@H]7O[C@@H]7OC[C@](O)(CO)[C@H]7O)[C@H]6O[C@@H]6O[C@H](CO)[C@H](O)[C@H](O)[C@H]6O)C(C)(C)C5CC[C@@]4(C)[C@]1(C)C[C@H]2O)O[C@H]3O (stereo not given in full) | -3 | 80*
CCOC(=O)N1CCN(C(=O)CCCN2C(=O)/C(=C\c3cccs3)SC2=S)CC1 | x | -4
CCc1ccc(-n2[nH]c(=O)c(/C=c3\c(C)c(C#N)c4nc5ccccc5n4c3=O)c2O)cc1 | x | 2
Cc1cc(NC(=O)c2ccc3c(c2)NC(=O)c2ccccc2S3)ccc1Br | 15* | 17
C/C=C(\C)C(=O)O[C@@H]1[C@@H](OC(C)=O)C2[C@@]3(C)CC[C@H](OC4CC(OC)C(OC5CC(OC)C(OC6CC(OC)C(OC7OC(C)C(OC8OC(CO)C(O)C(O)C8O)C(OC)C7O)C(C)O6)C(C)O5)C(C)O4)CC3=CC[C@@]2(O)[C@@]2(O)CC[C@H](C(C)=O)[C@@]12C (stereo not given in full) | 1 | -14
Cc1cc(NC(=O)C(CC(C)C)NC(=O)C2CCC(C)CC2)ccc1Br (stereo not given) | x | 0
c1ccc(CN(CCN(Cc2ccccn2)Cc2ccccn2)Cc2ccccn2)nc1 | u | 110*
COc1ccc2nc3oc(C(=O)Nc4ccc(C(C)C)cc4)cc3cc2c1 | x | 21
SMILES | A1 inh | BJeLR viability
CC(=O)O[C@H]1C(=O)[C@@]2(C)C([C@H](OC(=O)c3ccccc3)[C@]3(O)C[C@H](OC(=O)[C@H](O)[C@@H](NC(=O)c4ccccc4)c4ccccc4)C(C)=C1C3(C)C)[C@]1(OC(C)=O)CO[C@@H]1C[C@@H]2O (stereo not given in full) | 2 | 50*
Cn1c(=O)c2cc(S(=O)(=O)NCCC(=O)NC3CCCC3)ccc2n(C)c1=O | x | -2
CC[C@]1(O)C[C@H]2CN(CCc3c([nH]c4ccccc34)[C@@](C(=O)OC)(c3cc4c(cc3OC)N(C=O)[C@H]3[C@@](O)(C(=O)OC)[C@H](OC(C)=O)[C@@]5(CC)C=CCN6CC[C@]43[C@@H]65)C2)C1 | 5 | 61*
O=C(Nc1ccc(-c2nc3ccccc3[nH]2)cc1)c1ccc(-c2ccccc2)cc1 | -1 | 2
Oc1cc(C2CCCCC2)cc(C2CCCCC2)c1 | 46* | 3
Cc1cccn2cc(-c3cccc(NC(=O)c4ccccc4)c3)nc12 | x | 1
CCOC(=O)c1cc(-c2ccccc2)sc1NC(=O)CCN1CCN(CC)CC1 | 12* | 51*
CCOC(=O)N1CCN(CC(O)c2ccc3c(c2)CCN3C(C)=O)CC1 (stereo not given) | x | -8
Cc1cc(C)cc(NC(=S)N(CCCN2CCOCC2)C(C)c2cc3ccccc3o2)c1 (stereo not given) | x | 4
Cc1cc(Cl)ccc1OCC(=O)Nc1sc2c(c1C#N)CCC2 | 1 | 3
COc1cc2c(cc1OC)C(C)N(C(=O)c1cc3c(Cl)nc4ccc(C)cc4c3s1)CC2 (stereo not given) | x | 2
CC(C)CN(CC(C)C)C(=O)CCn1c(=O)oc2ccccc21 | x | 0
C[C@@H]1O[C@@H](O[C@H]2[C@H](O[C@H]3CC[C@@]4(C)C(CC[C@]5(C)C4CC=C4[C@@H]6CC(C)(C)CC[C@]6(C(=O)O[C@@H]6O[C@H](CO[C@@H]7O[C@H](CO)[C@@H](O)[C@H](O)[C@H]7O)[C@@H](O)[C@H](O)[C@H]6O)CC[C@]45C)[C@]3(C)CO)OC[C@H](O)[C@@H]2O)[C@H](O)[C@H](O)[C@H]1O (stereo not given in full) | 0 | -4
C[C@H]1CC[C@@H]2[C@@H](C(=O)c3c(O)c([C@]4(O)CC[C@@H](O)[C@H]5O[C@H]54)cn(O)c3=O)[C@@H](C)C=C[C@H]2C1 | 46* | 53*
CCN1CSC(=S)N(Cc2ccccc2)C1 | -1 | 54*
C=C1C(=O)O[C@H]2C1[C@H](OC(=O)/C(C)=C/CO)C/C(C)=C\CC[C@@]1(CO)OC21 (stereo not given in full) | 0 | 2
FC(F)(F)c1cccc(OCCNc2nc3ccccc3c3nc(-c4cccnc4)nn23)c1 | x | -8
CCc1cc(C)cc(OCCn2cc(C=C3C(=O)NC(=O)NC3=O)c3ccccc32)c1 | 39* | 1
CCCCC[C@H](O)CC(=O)CCc1ccc(O)c(OC)c1 | 0 | 3
C=CCNC1=C2C[C@@H](C)C[C@H](OC)[C@H](O)[C@@H](C)/C=C(\C)[C@H](OC(N)=O)[C@@H](OC)C=C/C=C(/C)C(=O)NC(=CC1=O)C2=O | 0 | 69*
CCC(C)N1C(=O)C2C(C(=O)Nc3cccc(Cl)c3)C3C=CC2(O3)C1C(=O)NC1CCCCC1 (stereo not given) | x | -1
C=C1C(=O)O[C@@H]2C=C(C)[C@@H]3CC[C@@](C)(O)[C@@H]3C[C@H]12 | -1 | -12

Compound activity as filed in PubChem.
